Assay outcomes as filed in PubChem.
Insulin prom up = MIN6 insulin promoter up-regulation | MIN6 insulin promoter-GFP reporter, high-content imaging; hits give high values | z-score at 5 µM | 0.3% of 190,000 active | AID 1625;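 active = z-score above 3 at 5 µM with at least 500 cells counted in the well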
L major viab = reduces viability of Leishmania major promastigotes. AID 1063. inhibition, % at 10 µM. resazurin fluorescence viability. 9% of 200,000 active; in the data active = inhibition above about 50%;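 note: promastigotes grown with compound for 44 hours at 28 °C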
Cl transport mod = KCC2 (human) Cl- transport modulation. Q9H2X9. KCC2 cells, thallium flux FluoZin-2 fluorescence. B-score of Tl+ flux slope (higher = more flux/activation; lower = inhibition) at 10 µM. 2.2% of 190,000 active. AID 1456;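 active = thallium flux slope and its plate-corrected score both differing from the plate sample mean at a set confidence after two filtering rounds, in either direction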;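 note: slope of fluorescence scaled to starting intensity during 10 to 20 s after thallium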
Target sequence (Q9H2X9 whole entry, looked up): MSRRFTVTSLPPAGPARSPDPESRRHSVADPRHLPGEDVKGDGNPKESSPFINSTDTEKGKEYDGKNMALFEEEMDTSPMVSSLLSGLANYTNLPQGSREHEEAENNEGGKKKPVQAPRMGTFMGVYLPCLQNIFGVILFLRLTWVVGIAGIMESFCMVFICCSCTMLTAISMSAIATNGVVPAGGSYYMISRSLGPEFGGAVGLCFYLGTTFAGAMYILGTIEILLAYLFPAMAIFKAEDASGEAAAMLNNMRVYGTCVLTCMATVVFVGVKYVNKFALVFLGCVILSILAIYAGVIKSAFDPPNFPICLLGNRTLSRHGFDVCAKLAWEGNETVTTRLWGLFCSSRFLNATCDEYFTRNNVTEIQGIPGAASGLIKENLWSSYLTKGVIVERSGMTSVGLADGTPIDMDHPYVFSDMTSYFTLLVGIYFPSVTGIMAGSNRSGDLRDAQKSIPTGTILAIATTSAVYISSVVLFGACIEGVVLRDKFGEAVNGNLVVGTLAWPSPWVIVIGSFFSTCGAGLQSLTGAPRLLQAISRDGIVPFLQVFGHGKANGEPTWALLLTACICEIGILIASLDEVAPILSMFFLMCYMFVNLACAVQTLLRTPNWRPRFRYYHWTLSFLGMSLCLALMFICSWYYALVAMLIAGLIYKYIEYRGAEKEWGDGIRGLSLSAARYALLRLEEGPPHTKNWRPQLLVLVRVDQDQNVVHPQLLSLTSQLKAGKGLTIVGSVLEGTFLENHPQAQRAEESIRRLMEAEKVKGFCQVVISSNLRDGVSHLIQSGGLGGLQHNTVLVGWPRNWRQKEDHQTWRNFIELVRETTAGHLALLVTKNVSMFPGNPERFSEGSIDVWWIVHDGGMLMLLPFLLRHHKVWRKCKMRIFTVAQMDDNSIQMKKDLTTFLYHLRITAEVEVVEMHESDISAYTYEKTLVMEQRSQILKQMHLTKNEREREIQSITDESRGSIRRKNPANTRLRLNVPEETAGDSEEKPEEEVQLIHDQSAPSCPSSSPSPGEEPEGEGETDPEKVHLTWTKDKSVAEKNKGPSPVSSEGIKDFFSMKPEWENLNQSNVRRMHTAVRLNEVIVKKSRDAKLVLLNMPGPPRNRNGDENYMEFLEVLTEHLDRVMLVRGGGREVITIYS
WT yeast gro inh = growth inhibition of WT yeast, mitochondrial fusion screen. mitochondrial fusion phenotypic screen, WT strain. inhibition, % at 10 µM. 2.1% of 190,000 active. AID 1362; in the data active = inhibition above about 58%; tested in S. cerevisiae
Insulin prom inh = TRM-6 insulin promoter activity inhibition. TRM-6 cells (human fetal islet line), insulin promoter-eGFP reporter, imaging; reporter expression induced with tamoxifen. inhibition, % at 2 µM. 0.9% of 130,000 active;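 active = inhibition above the mean plus 3 SD, with well images judged a real hit on visual review, cut at about 60% in these data, passing the limit was not always enough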
ROMK mod = modulators of human ROMK potassium channel | P48048 | Tet-inducible ROMK, thallium flux fluorescence; actives lie on both sides | B-score at 10 µM | 2% of 130,000 active;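 active = signal ratio slope over the read window, or its plate-corrected B-score, at least 3 SD from the plate mean, either direction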;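 note: B-score of the F/F0 ratio slope over 7 to 12 s after thallium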
Numbers without * were called inactive; i = inactive; / = no result shown. Hits are enriched below; roughly 12% of the tested compounds scored in any of these assays.

SMILES	Insulin prom up	L major viab	Cl transport mod	WT yeast gro inh	Insulin prom inh	ROMK mod
CCN1CCN(C(=O)Cc2c(C)n(C(=O)c3ccc(Cl)cc3)c3ccc(OC)cc23)CC1	0.08	98.3*	0.016	7.8	-127.3	-0.208
O=C1NC(=O)C2=Cc3ccc(O)cc3OC2(O)N1 (configuration not stated)	0.7	-2.0	i	-1.6	50.0	/
Cc1ccccc1-n1c(O)c(/C=N/N2CCOCC2)c(=O)[nH]c1=S	1.23	-3.0	-0.241	-0.5	-93.8	0.508
O=C1CSC2N1CCNC21CCCCC1 (configuration not stated)	1.37	-1.1	-0.0324	29.1	/	0.0938
Cc1cc(C(=O)N=Nc2c(O)n(C)c3ccccc23)c(C)o1	-0.42	69.0*	0.614	-4.2	-31.0	/
CN1CCN(c2c(C#N)c(C(F)(F)F)nn2C)CC1	-0.11	1.4	1.17	-4.2	/	0.176
COc1ccc(C(=O)C(C)(C)NO)cc1	0.43	-4.2	1.06	-6.5	-468.8	0.394
O=c1[nH]c(=O)n(CCC2=CCCCC2)c(O)c1C=NC1CCN(Cc2ccccc2)CC1	0.02	83.0*	-0.152	13.0	-30.6	-2.3
CCC(C)OC(=O)c1c(N)n(Cc2cccs2)c2nc3ccccc3nc12 (configuration not stated)	0.77	90.8*	0.32	17.6	-43.8	-0.734
O=P1(Nc2cccnc2)COc2ccccc2OC1	0.1	0.7	/	-1.9	/	0.0659
Cc1cccc(N2C(=O)NC(=O)/C(=C\c3cc(C)n(-c4sc5c(c4C#N)CCCC5)c3C)C2=O)c1C	0.42	-2.7	-0.514	20.0	/	/
CC1CCCC(C2(O)C(=O)Nc3ccccc32)C1=O (configuration not stated)	5.61*	-0.4	0.0102	-1.8	-3.6	/
O=S(=O)(c1ccccc1)N1CN2CCN(C2)C1	0.94	3.8	/	-21.8	85.7*	-0.0131
O=C(c1ccc(Cl)cc1)C1CCCN(Cc2ccc3c(c2)OCCO3)C1 (configuration not stated)	/	91.6*	0.788	33.2	/	-0.0115
C=CCn1c(O)c(C(C)=NCC2CCCO2)c(=O)[nH]c1=O (configuration not stated)	0.3	/	-0.636	/	/	/
COc1ccc(OC)c(N2C(=O)NC(=O)/C(=C\c3ccc([N+](=O)[O-])s3)C2=O)c1	-0.07	100.3*	-0.753	8.7	-41.7	-1.16
C=CCn1c(O)c(C(CC)=NCCc2c[nH]c3ccccc23)c(=O)[nH]c1=O	-2.32	/	0.0524	/	/	/
CC(C)NC(C)C(=O)c1ccc2ccccc2c1 (configuration not stated)	-0.47	-6.5	1.4	-1.9	/	0.86
Cc1cc(Cl)ccc1OCCCC(=O)NCc1cccs1	-0.17	59.8*	-2.04	9.9	-8.1	-0.152
COc1ccc(/C=C/C(=O)c2c(O)n(CCC3=CCCCC3)c(=O)[nH]c2=O)cc1OC	-0.32	/	-2.19	/	/	/
Oc1ccc(Cl)cc1CN1CCN(Cc2ccccc2)CC1	-0.07	62.7*	/	-32.0	25.0	-1.49
CN(C)C(=O)Oc1cccc(NC(=O)c2ccccc2C(F)(F)F)c1	/	/	1.62	/	/	/
CCCCCSc1cc(OC)c(CCN(C)C)cc1OC	-0.27	100.5*	1.73	-12.2	/	-1.54
N#CC1(c2ccccc2)CCN(C2CC(=O)N(c3ccc4c(c3)OCO4)C2=O)CC1 (configuration not stated)	0.31	-3.6	0.00274	11.7	/	0.0816
O=C(COc1ccccc1)N1CCN(C/C=C/c2ccccc2)CC1	-0.96	91.8*	-1.71	4.1	-100.0	/
SMILES	Insulin prom up	L major viab	Cl transport mod	WT yeast gro inh	Insulin prom inh	ROMK mod
CC(=O)OC1(c2ccccc2)CC(C(C)(C)C)CN(C(C)(C)C)C1 (configuration not stated)	-0.57	-3.8	0.132	-5.0	15.4	-0.218
Cc1cccc(-n2c(O)c(C=NCc3cccnc3)c(=O)[nH]c2=O)c1C	0.76	-8.4	0.989	11.3	0.0	/
O=c1[nH]c(=O)n(Cc2ccccc2Cl)c(O)c1C=Nc1ccc(F)cc1	-0.13	-4.0	1.25	0.6	36.4	-0.194
Cc1[nH]n(-c2ccccc2)c(=O)c1C(c1ccc([N+](=O)[O-])cc1)c1c(C)[nH]n(-c2ccccc2)c1=O	1.1	61.8*	-0.383	19.0	2.9	1.85
Cc1cc(C)cc(N2C(=O)NC(=O)/C(=C\C=C\c3ccco3)C2=O)c1	-0.46	99.2*	0.511	7.8	-17.2	/
CCN1CCN(C(c2cccs2)C(C)NC(=O)Oc2ccccc2)CC1 (configuration not stated)	0.1	20.5	0.246	6.1	/	/
O=[N+]([O-])c1ccc(C2[C@H]3C(c4ccccc4)=NC4(CCCCC4)N23)cc1 (some centres not stated)	-0.06	10.9	-0.213	36.6	-83.9	/
CC(=O)C1=C(C)OC(N)=C(C(=O)OC(C)C)C12C(=O)Nc1ccccc12 (configuration not stated)	/	-5.3	2.02	6.3	100.0*	0.472
CN1C2CCC1CC(OC(=O)c1ccc(Cl)cc1)(C(=O)O)C2 (configuration not stated)	0.16	-3.0	0.128	18.4	14.3	0.656
CC(=O)OC1N=C(c2ccccc2)c2ccccc2NC1=O (configuration not stated)	1.18	24.1	/	-2.4	7.1	0.249
O=P(Nc1cccc(Cl)c1)(Oc1ccccc1)Oc1ccccc1	1.24	14.5	-0.19	79.3*	-17.6	-0.644
CC(=O)OC1C2CCC1C(N1CCCC1)CC2 (configuration not stated)	-0.52	-6.2	1.12	1.3	-13.3	0.255
COC(=O)N(C)c1ccc(C(O)(C(=O)OC)C(F)(F)F)cc1 (configuration not stated)	0.28	87.0*	1.03	4.9	-11.1	0.443
O=C(COc1ccc2ccccc2c1)N1CCN(CC2CC3C=CC2C3)CC1 (configuration not stated)	/	57.6*	/	-3.2	-22.9	/
CCC1C(c2ccccc2)NC(c2ccccc2)CC1(O)c1ccc(F)cc1 (configuration not stated)	-1	/	-2.22	/	/	/
CCOC(=O)C1(CCc2ccccc2)CCN(C2CCSCC2)CC1	-0.75	88.3*	-0.69	23.2	-6.2	-1.06
O=c1[nH]c(=S)n(C2CC2)c(O)c1/C=N/Nc1cccc2ccccc12	0.07	-0.9	0.464	6.8	/	/
O=[N+]([O-])c1cccc2c([As](=O)(O)O)cccc12	0	/	-0.874	/	/	/
CCCCCCn1c(=O)c(C(=O)Nc2cnccn2)c(O)c2ccccc21	-0.38	100.0*	0.0488	11.4	/	-0.821
N=C(N)c1c(O)n(C2CCCCC2)c(=O)n(C2CCCCC2)c1=O	0.03	41.9	0.212	96.5*	50.0	0.78
Cc1cccc(NP(=O)(Oc2ccccc2F)Oc2ccccc2F)c1C	0.08	80.5*	0.306	35.2	5.6	-0.251
CCCCCCOc1ccc(CN2CCN(C)CC2)cc1	-2.8	99.9*	0.672	24.2	6.5	/
Cc1ccccc1-n1c(/C=C/c2ccccn2)nc2ccccc2c1=O	-0.54	/	/	/	/	/
